The record followed here is PubChem BioAssay AID893 (National Center for Advancing Translational Sciences (NCATS), 2007).

Among all 75,000 compounds or so, about 5,700 (7.6%) were called active. Roughly 7% stayed inconclusive and do not appear here. The list comes from a sample in which actives are over-represented; it also holds similar structures and randomly drawn compounds. Entries that show only a call come without a potency. Values without a mark were called inactive. The call rests on the fitted dose curve; in most records, active means well fitted inhibition curve with a large enough effect; inconclusive means small, poorly fitted or top-dose-only effect; inactive means no such curve, though single readings can be large or run the other way.
Potency means the concentration at half of the fitted maximal effect.

This test has as its target 3-hydroxyacyl-CoA dehydrogenase type-2 (Homo sapiens) (UniProt Q99714). As to the kind of experiment: qHTS Assay for Inhibitors of HSD17B4, hydroxysteroid (17-beta) dehydrogenase 4.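 Further: the protocol describes HADH2 (HSD17B10) and not the HSD17B4 of the title; nearly all actives have a fitted effect of over 70% in size.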 To be noted: recombinant HSD17B10, NADH fluorescence kinetic; series mostly up to 57.1 µM. An outline of the steps: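 His-tagged E. coli-expressed HADH2 at 20 nM in 100 mM Tris-HCl pH 9.0 with 0.01 % Tween-20, preincubated 15 min with compound at room temperature. Reaction with 1 mM NAD+ and 90 uM beta-hydroxybutyryl coenzyme A; NADH fluorescence (360/450 nm) read kinetically over 4 min, last minus first point.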
In general terms: qHTS replaces the single test concentration by a dilution series.
Regarding `CCOC(=O)N1CCN(C(=O)CNC(=O)Cc2ccc(Cl)cc2)CC1`, the Potency entry is “inactive”.
With `COc1ccccc1CCn1c(=O)c(-c2cn(C)c3ccccc23)nc2cncnc21`, the Potency result is “inactive”.
The same measure, in the same setting: under `CC(=O)OCC(=O)C1CCC2C3CCC4=CC(=O)CC[C@@]4(C)C3CC[C@]12C` (some centres undefined) stands “inactive”; under `O=S1(=O)CCN2C(=N1)SC1=C2CCN(Cc2ccccc2)C1`, “inactive”.
On to `CCOC(=O)c1[nH]c2ccc(OC)cc2c1NC(=O)N1CCOCC1`, for which the Potency was 25.1 µM (active).
Same read-out and setting: in the case of `CCN(CCCCOC(=O)c1ccc(OC)c(OC)c1)C(C)Cc1ccc(OC)cc1` (centres undefined) it was “inactive”; in that of `Cc1cccc(-c2cc(=O)c3cc(C)ccc3o2)c1`, 31.6 µM (active).
The same measure, in the same setting: in the case of `O=C(Cn1c(=O)sc2ccccc21)Nc1nc2c(s1)CCCC2` it was “inactive”; in that of `O=C1c2oc3ccccc3c(=O)c2C(c2cccc(O)c2)N1c1ccccn1` (centres undefined), “inactive”; in that of `CCOC(=O)C1C(=O)C=C(c2ccc(OC)cc2)CC1c1ccco1` (centres undefined), 20 µM (active).
Consider `CSC1=NCCN1C(=O)c1ccc(S(=O)(=O)N2CCOCC2)cc1`, for which the Potency result is “inactive”.
As for `COCCn1c(=O)c(-c2cccs2)nc2cncnc21`, the Potency is 25.1 µM (active).
Turning to `COc1c(C(=O)N2CCCC2)ccc2ccccc12`, the Potency entry is “inactive”.
In the case of `COc1ccc(OC)c2[nH]c(=O)c(CCNC(=O)C(C)(C)C)cc12`, the Potency result is “inactive”.
In the case of `O=S(=O)(c1ccccc1)N1CCC2(CC1)CN(Cc1nccs1)C2`, the Potency result is “inactive”.
Still for that read-out and setting: in the case of `CCOC(=O)N1CCN(C(=O)c2cc3c(ccc4ccccc43)oc2=O)CC1` it was 31.6 µM (active); in that of `CNc1ncnc2ccc(-c3cccc(NS(C)(=O)=O)c3)cc12`, “inactive”; in that of `CCn1c(=N)c(S(=O)(=O)c2ccc(F)cc2)cc2c(=O)n3ccccc3nc21`, “inactive”.
The same measure, in the same setting: under `COc1cccc(OC)c1C(=O)Nc1nnc(C(C)C)s1` stands “inactive”; under `Cc1c(C)c2c(c(C)c1O)CC[C@@](C)(CN1CCN(c3cc(N4CCCC4)nc(N4CCCC4)n3)CC1)O2`, “inactive”; under `CCn1nc(NC(=O)c2ccco2)c2cc3ccc(C)cc3nc21`, 20 µM (active).
As for `C/C=C1\C(=O)C[C@@H]2[C@@H]3CCC4=CC(=O)CC[C@@]4(C)[C@H]3CC[C@@]12C`, the Potency result is “inactive”.
The same measure, in the same setting: under `O=C(c1ccc2c(c1)OCCO2)C1CCN(S(=O)(=O)c2cccc(F)c2)CC1` stands “inactive”; under `O=C(Nc1ccccc1)Nc1ccccc1C(=O)NCc1ccco1`, “inactive”.
As to `COc1ccc(S(=O)(=O)N(CCCN2CCCC2=O)Cc2cc3c(C)ccc(C)c3[nH]c2=O)cc1`, the Potency entry was “inactive”.
Still for that read-out and setting: in the case of `O=C(Nc1cnn(Cc2ccc(Cl)cc2)c1)C1CCCC1` it was “inactive”.
Same read-out and setting: in the case of `CC(=O)NCCc1ccc(S(=O)(=O)N(C)C2CCS(=O)(=O)C2)cc1` (centres undefined) it was “inactive”; in that of `CN(C)c1cc2c(Nc3ccc4c(cnn4Cc4ccccc4)c3)ncnc2cn1`, “inactive”.
On the same count and under the same terms, under `COCCn1c(=O)c(-c2ccc(OC)cc2)nc2cnc(Oc3cccc(Cl)c3)nc21` stands “inactive”; under `COc1ccc(-c2c3c(=O)n(C)c(=O)n(C)c3cn2-c2cccc(OC)c2)cc1`, “inactive”.
As for `Cc1ccccc1CN1CCN(CC(=O)NCc2ccccn2)C1=O`, the Potency result was “inactive”.
On the same count and under the same terms, under `CCC[C@@H]1C[C@@]1(CCC)C(NS(=O)(=O)c1cccc2cccnc12)c1ccc(Cl)cc1` (some centres undefined) stands “inactive”.
Regarding `CCOC(=O)CC1=CC(=O)Nc2ccccc2N1`, the Potency result is “inactive”.
As to `Cc1c2cn[nH]c(=O)c2c(C)n1Cc1ccc(F)cc1`, the Potency result was “inactive”.
On the same count and under the same terms, under `COc1ccc(NC(=O)CN2CCN(S(=O)(=O)c3ccc(F)cc3)CC2)cc1Cl` stands “inactive”; under `COc1ccc2nc(NC(=O)c3ccc(Br)s3)sc2c1`, 31.6 µM (active).
Turning to `C[C@@H]1O[C@@H](O[C@@H]2[C@@H](O)[C@H](OCCc3ccc(O)c(O)c3)O[C@H](CO[C@@H]3O[C@H](CO)[C@@H](O)[C@H](O)[C@H]3O)[C@H]2OC(=O)/C=C/c2ccc(O)c(O)c2)[C@H](O)[C@H](O)[C@H]1O`, the Potency is 2 µM (active).
Regarding `Oc1ccccc1CNCc1ccccc1O`, the activity change, negative = inhibition was -0.327% [at 11.4 µM].
As for `Cc1ccc(-c2cc(C(F)(F)F)n3nc(C(=O)N4CCCC4)cc3n2)cc1`, the Potency is 20 µM (active).
Still for that read-out and setting: in the case of `CN(c1ccc(C(=O)NCCC2=CCCCC2)cc1)S(C)(=O)=O` it was “inactive”; in that of `O=C(OCC(COC(=O)c1ccccc1)(COC(=O)c1ccccc1)COC(=O)c1ccccc1)c1ccccc1`, “inactive”.
The same measure, in the same setting: under `COc1ccc(-c2nnc(SCC(=O)c3cccs3)o2)c(OC)c1` stands “inactive”.
On the same count and under the same terms, under `Cc1c(C(=O)NCCN2CCOCC2)sc2nc(-c3ccc(F)cc3)cn12` stands “inactive”; under `C=CCn1c(COc2cccc3cccnc23)nnc1SCC(=O)OC`, 31.6 µM (active).
In the case of `CN1C(=O)c2ccc(NC(=O)c3c(F)c(F)c(F)c(F)c3F)cc2C1=O`, the Potency is 12.6 µM (active).
Still for that read-out and setting: under `Cc1ccc(S(=O)(=O)N2CCC(C(=O)N[C@@H](C)C(=O)NCc3ccccc3)CC2)cc1` stands “inactive”.
Still for that read-out and setting: under `CCCOc1ccc(C2c3c(oc4cc(C)c(C)cc4c3=O)C(=O)N2CCCN2CCOCC2)cc1` (centres undefined) stands “inactive”; under `COc1ccc(C2CC(c3ccccc3)Nc3ncnn32)cc1` (centres undefined), “inactive”.
For the compound `COc1ccc(S(=O)(=O)N2CCN(C(=O)c3cccs3)CC2)cc1OC`, the Potency is 3.98 µM (active).
Take `CC1CCCCC1NC(=O)CCS(=O)(=O)c1cccc2nonc12` (centres undefined): the Potency result was “inactive”.
The same measure, in the same setting: under `CCCCOC(=O)c1ccc(N2C(=O)CC(N3CCN(C/C=C/c4ccccc4)CC3)C2=O)cc1` (centres undefined) stands “inactive”; under `CC(Nc1nc(N2CCCC2)nc2ccccc12)c1ccccc1` (centres undefined), 31.6 µM (active); under `COc1cccc(Cn2c(=O)c(C)nc3cnc(Oc4ccccc4)nc32)c1`, “inactive”.
Same read-out and setting: under `CCc1c(C)sc(NC(=O)OC)c1C(=O)N1CCOCC1` stands “inactive”.
Same read-out and setting: under `O=C1CC2(CCCCC2)Oc2ccc(OCC(=O)N3CCOCC3)cc21` stands 31.6 µM (active); under `CN(C)C(=O)/N=N\C(=O)N(C)C`, “inactive”; under `Cc1ccc2c(C(=O)CN3CCCC3)c(C)[nH]c2c1`, “inactive”.
Turning to `COc1ccc(CC(=O)Nc2ccc(-c3nnc(-c4ccccc4)o3)cc2)cc1`, the Potency is 12.6 µM (active).
As for `COc1ccc(N2C(=O)c3cccc4cccc(c34)C2=O)nn1`, the Potency is 31.6 µM (active).
In the case of `Cc1ccc(Cn2c(C)nc3c(c2=O)c2nc4ccccc4nc2n3Cc2ccco2)cc1`, the Potency is 25.1 µM (active).
Still for that read-out and setting: in the case of `CCCn1c(-c2ccc(F)cc2)nc2c(NCC3CCCN3CC)nc(C)nc21` (centres undefined) it was 31.6 µM (active); in that of `Fc1ccc2nc(Nc3nc4c(s3)CCCC4)sc2c1`, 25.1 µM (active); in that of `CN1CCN(c2cc(=O)n(-c3ccc(Cl)cc3)c(=O)[nH]2)CC1`, “inactive”.
For `CCc1ccc(N(CC)c2ncnc3nc[nH]c23)cc1`, the Potency entry was “inactive”.
The same measure, in the same setting: in the case of `O=C(CSc1nc(-c2ccco2)cc(C(F)(F)F)n1)NCc1cccs1` it was “inactive”.
For `O=C(O)c1nn(-c2ccc(Cl)cc2)c2c1C(=O)c1ccccc1C2=O`, the activity change, negative = inhibition was -2.81% [at 11.4 µM].
As for `CCCCc1cc(=O)oc2cc(C)cc(OCc3nn[nH]n3)c12`, the Potency is 31.6 µM (active).
The same measure, in the same setting: in the case of `CCOC(=O)c1cc2ccccc2nc1C` it was “inactive”.
In the case of `O=c1c(-c2ccc(F)c(F)c2)nc2cncnc2n1-c1ccccc1`, the Potency entry was “inactive”.
On to `COc1ccc(C(=O)N(Cc2ccc(N(C)C)cc2)C2CCS(=O)(=O)C2)cc1` (centres undefined), for which the Potency result is “inactive”.
Same read-out and setting: under `OC(COc1ccccc1)Cn1cc(Br)cn1` (centres undefined) stands “inactive”; under `Cc1ccc(S(=O)(=O)NC(=O)NN2C[C@H]3CCC[C@@H]3C2)cc1`, “inactive”.
Turning to `CCOc1ccc(OCC)c(NC(=O)CSc2nnc(Cn3cnc4ccccc43)n2C)c1`, the Potency entry was “inactive”.
Take `O=c1cc(-c2ccccc2)[nH]c2nc(Cl)ccc12`: the Potency was 7.94 µM (active).
The same measure, in the same setting: in the case of `OC(CCl)CCl` it was “inactive”; in that of `CC(=O)NC1=NC(=O)CS1`, “inactive”; in that of `COCC(C)N=CC1=C(O)CC(C)(C)CC1=O` (centres undefined), “inactive”.
The same measure, in the same setting: under `C=CC(=C)CCC=C(C)C` stands “inactive”; under `COC(=O)Nc1c(C)n(C)n(-c2ccccc2)c1=O`, “inactive”; under `CN1CCC(CNC(=O)c2ccc(-n3c(=O)c(=O)[nH]c4ccccc43)cc2)CC1`, “inactive”.
For the compound `CCOC(=O)N/N=C1/C[C@@H](O)[C@@H](O)[C@@H]2[C@@H]3C(=O)N(CC)C(=O)[C@H]3CC[C@H]12`, the activity change, negative = inhibition was 7.25% [at 11.4 µM].
For `CNC(=O)c1ccc2nc(NC(C)=O)sc2c1`, the Potency result was “inactive”.
As to `COC(=O)[C@@H]1CC[C@H](C)[C@@H](c2ccc(C)cc2)N1C(=O)c1ccc(/C=N\OC[C@@H](O)COCc2ccco2)cc1`, the activity change, negative = inhibition is -1.91% [at 11.4 µM].
`Cc1ccccc1NC(=O)Cc1nnc(SCC(=O)N2CCN(c3ccccc3)CC2)n1C`: the Potency entry is “inactive”.
On to `CCOC(=O)N1CCN(C(=O)c2cn(C)c3ccc(S(=O)(=O)N4CCCC4)cc3c2=O)CC1`, for which the Potency result is “inactive”.
Still for that read-out and setting: under `Cn1c(C(=O)NCCCN2CCCCC2)cc2sccc21` stands “inactive”; under `Cc1ccccc1C(=O)O`, “inactive”; under `Cc1c(C(=O)CN2CCOCC2)[nH]c2ccccc12`, “inactive”.
As to `O=C(c1ccc(O)cc1)c1ccc(C(=O)O)c(C(=O)O)c1`, the Potency result was “inactive”.
On the same count and under the same terms, in the case of `CCOc1ccc(N=C2SC(C(=O)O)CC(=O)N2C)cc1` (centres undefined) it was “inactive”.
On to `Cc1onc(-c2ccccc2Cl)c1C(=O)NCCn1ccc2ccccc21`, for which the Potency result is “inactive”.
As for `O=C(O)CN(Cc1ccco1)S(=O)(=O)c1ccc(F)cc1`, the Potency entry was “inactive”.
Consider `COc1ccc(-c2noc(COc3ccc(Cl)c(C)c3)n2)cc1`, for which the Potency entry is “inactive”.
The same measure, in the same setting: in the case of `CCC(C)(C(=O)NC1CCCC1)N(C(=O)CNC(C)=O)c1ccc(C)cc1` (centres undefined) it was “inactive”.
